Each structure is given as a SMILES string. Results filed as inconclusive are left out. Active and inactive are the calls of the source. Calls follow the shape of the dose curve; as a rule, active = well fitted activation curve with a large enough effect; inconclusive = small, poorly fitted or top-dose-only effect; inactive = flat fitted curve, though single readings scatter.

This assay in a line: Cellular Toxicity (caspase-3) Hek293 (AID 664).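 Also: cells exposed to compound for 16 h at 37 °C before readout.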 As to conditions: HEK293 caspase-3 activation, DMSO = 0%, 100 µM tamoxifen = 100%; series mostly up to 92.2 µM. From the text:
NIH Chemical Genomics Center [NCGC]
NIH Molecular Libraries Screening Centers Network [MLSCN]
National Institutes of Environmental Health Sciences [NIEHS]
National Toxicology Program [NTP]
We have developed a 1536-well cell-based assay for quantitative high throughput screening (qHTS) against a number of cell lines to determine in vitro caspase 3/7 of small molecules. This particular assay uses the Hek 293 cell line which is derived from human embryonic kidney cells.
NCGC Assay Protocol Summary:
The Caspase-Glo 3/7 assay (Promega) is a homogeneous method to measure caspase-3 and caspase-7 activities in cultured cells. The quantitation of caspase 3/7 activity is based on the cleavage of a peptide-aminoluciferin substrate. After caspase cleaves the substrate the free aminoluciferin is liberated and serves as the substrate of luciferase, which generates the light. The luminescent signal is proportional to amount of caspase 3/7 activity present.
Using the Caspase-Glo 3/7 assay, the amount of caspase 3/7 activity was measured in the Hek 293 cell line with complete culture medium following compound treatment for 16 hours. The assay was performed in opaque white 1536-well plates. In the screen, tamoxifen and doxorubicin were used as positive controls. Library compounds were measured for their ability to cause the activation of caspase 3/7 in the cell line, as reflected by an increase in luminescence signal, in a concentration-dependent manner. Data were normalized to the controls for basal activity (DMSO only) and 100% stimulation (100 uM tamoxifen). AC50 values were determined from concentration-response data modeled with the standard Hill equation.
qHTS protocol for caspase 3/7 assay in Hek 293 cells
[Step] [Parameter] [Value] [Description]
2. Time; 5 hr; 37 °C incubation
4. Controls; 23 nL; Tamoxifen 0.23 uM to 100 uM & Doxorubicin 7.0 pM to 100 uM
5. Time; 16 hr; 37 °C incubation
6. Reagent; 5 uL; Caspase-Glo 3/7 reagent
7. Time; 20 min; Room Temperature
8. Detection; Luminescence; Viewlux plate reader
Keywords: caspase 3/7, apoptosis, Hek 293 cell line, luminescence, NTPHTS, NTPHTS_NCGC, NIEHS, EPA, DSSTox, MLSMR, MLSCN, NIH Roadmap, qHTS, NCGC
For `BrCCBr`, the compound was called inactive.

Take `O=NN(c1ccccc1)c1ccccc1`: the call was inactive.

As for `COP(=S)(OC)Oc1ccc([N+](=O)[O-])cc1`, the result was inactive.

`C[C@]12CC[C@H]3[C@@H](CCC4=CC(=O)CC[C@@]43C)[C@@H]1CC[C@@H]2O`: the call was inactive.

Turning to `Nc1ccccc1Cl`, the call was inactive.

Take `Brc1ccccc1`: the result was inactive.

With `O=C(O)COc1ccc(Cl)cc1Cl`, the call was inactive.

Take `ClC1=C(Cl)C2(Cl)C3C4CC(C5OC45)C3C1(Cl)C2(Cl)Cl` (stereo not given): the compound was called inactive.

For `c1ccc(OP(Oc2ccccc2)Oc2ccccc2)cc1`, the result was inactive.

For the compound `CC(=O)[O-].CC(=O)[O-].O.O.O.[Pb+2]`, the result was inactive.

As to `C=C(C)C#N`, the call was inactive.

With `CCOP(=S)(OCC)SCSC(C)(C)C`, the result was inactive.

With `C/C=C/c1ccc2c(c1)OCO2`, the compound was classed as inactive.

As for `ClC(Cl)=C(Cl)Cl`, the result was inactive.

Take `C[C@H]1CCCC(=O)CCC/C=C/c2cc(O)cc(O)c2C(=O)O1`: the call was inactive.

For `ClCBr`, the result was inactive.

As to `Clc1nc(Cl)nc(Nc2ccccc2Cl)n1`, the compound was called inactive.

With `Cc1cccc([N+](=O)[O-])c1`, the outcome was inactive.

Turning to `CN=C=S`, the outcome was inactive.

Regarding `Nc1c(Cl)c(Cl)nc(C(=O)O)c1Cl`, the compound was called inactive.

Consider `C=CC(=C)C`, for which the compound was called inactive.

Regarding `Cc1ccc(O)c(C)c1`, the compound was called inactive.

With `NC(=S)Nc1ccccc1`, the compound was classed as inactive.

Consider `CCCCCCCC(=O)Cl`, for which the outcome was inactive.

On to `C=CCOC(=O)c1ccccc1N`, for which the call was inactive.

In the case of `COc1ccc(N)cc1`, the result was inactive.

With `O=[N+]([O-])c1cccc2ccccc12`, the compound was classed as inactive.

In the case of `ClC(Cl)=C(c1ccc(Cl)cc1)c1ccc(Cl)cc1`, the compound was classed as inactive.

Consider `Brc1ccc(Oc2cc(Br)c(Br)cc2Br)c(Br)c1`, for which the call was inactive.

As to `C=CC1CC=CCC1` (stereo not given), the compound was classed as inactive.

Regarding `CC(C)(C)OO`, the compound was classed as inactive.

For the compound `O=[N+]([O-])c1ccc(Cl)c(Cl)c1`, the compound was classed as inactive.

Take `CCCCOCCOP(=O)(OCCOCCCC)OCCOCCCC`: the compound was classed as inactive.

Regarding `S=C=Nc1cccc2ccccc12`, the call was inactive.

In the case of `CCCSC(=O)Cl`, the outcome was inactive.

`COC(=O)NC(=S)Nc1ccccc1NC(=S)NC(=O)OC`: the compound was classed as inactive.

Turning to `ClC(Cl)(Cl)c1ccccc1`, the result was inactive.

As for `COc1ccc(C=O)cc1OC`, the compound was called inactive.

Consider `OCC1CO1` (stereo not given), for which the outcome was inactive.

Turning to `Clc1ccc2ccccc2c1`, the compound was classed as inactive.

The record behind these values is PubChem BioAssay (NCATS).
